High-throughput results as filed in PubChem.
In the library only some 0.51% were active in any assay of this set; here they are far more common.
CatB mix inh – inhibitors of human cathepsin B in compound mixtures | P07858 | Purified cathepsin B, AMC dipeptide fluorescence | inhibition, %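 (ten-compound pools at 5 µM per compound and 50 µM total)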 | hit rate 0.06% among 62,000 | AID 488; in the data active = inhibition above about 22%, passing the limit was not always enough
PKA kinase inh – blocks human protein kinase A activity; P17612; PKA Kemptide phosphorylation, Kinase-Glo ATP luminescence; inhibition, % at 6 µM; hit rate 0.1% among 65,000; AID 524;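 active = inhibition above the screen-wide mean inhibition plus 3 SD, cut at about 21% in these data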
CatS block – blocks human cathepsin S protease activity | inhibition, %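 (tested at 5 µM per compound within 10-compound mixtures)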 | AID 501 | P25774 | recombinant cathepsin S, AMC dipeptide fluorescence, pooled mixtures | hit rate 0.06% among 62,000; in the data active = inhibition above about 32%, passing the limit was not always enough
CatL block – inhibitors of human cathepsin L; P07711; purified cathepsin L, fluorogenic substrate, fluorescence; inhibition, %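 (tested at 10 µM)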; hit rate 0.17% among 58,000; AID 460; in the data active = inhibition above about 45%
Target sequence (P07711 114-288 limits assumed): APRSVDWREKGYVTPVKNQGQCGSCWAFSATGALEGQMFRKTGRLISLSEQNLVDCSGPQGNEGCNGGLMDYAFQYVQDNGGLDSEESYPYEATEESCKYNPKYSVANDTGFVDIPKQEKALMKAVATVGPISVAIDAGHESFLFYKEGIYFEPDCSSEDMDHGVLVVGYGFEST
Target sequence (P07711 292-333 limits assumed): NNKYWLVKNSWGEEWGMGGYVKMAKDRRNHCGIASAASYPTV
CatB block – inhibitors of human cathepsin B; purified cathepsin B, fluorogenic substrate, fluorescence; inhibition, %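 (tested at 10 µM)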; hit rate 0.1% among 63,000; in the data active = inhibition above about 21%
ROCK2 inh – blocks human Rho kinase 2 activity; O75116; purified ROCK2, Kinase-Glo ATP depletion luminescence; inhibition, % at 6 µM; hit rate 0.35% among 60,000; AID 604;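 active = inhibition above the screen-wide mean inhibition plus 3 SD, cut at about 18% in these data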
Of the large screens only hits and unclear results are named; the others gave an inactive call.

FC(F)(F)C1=NC(C(F)(F)F)=NP(N2CCOCC2)(N2CCOCC2)=N1	none
c1ccc(C2CC3CC4(CCCC4)N2O3)cc1 (configuration not stated)	none
Cc1[nH]c2ccccc2c1/C=N/O	none (no result: CatL block)
Cc1c2ccncc2c(C)c2c1[nH]c1ccccc12	PKA kinase inh 45.7, ROCK2 inh 45.8 (no result: CatB block)
COc1ccccc1-n1c(O)c(C=Nc2c(C)n(C)n(-c3ccccc3)c2=O)c(=O)[nH]c1=O	none
CCN1CCN(Cc2nnnn2C(C)(C)C)CC1	PKA kinase inh 66.2, ROCK2 inh 20.8
c1ccc2c(c1)[nH]c1cnccc12	ROCK2 inh 24.2
Cn1ncnc2c(=O)n(C)c(=O)nc1-2	CatB mix inh 79.6, CatS block 70.3, CatL block 85.4, CatB block 83.0, ROCK2 inh 66.7
Cc1ccc(S(=O)(=O)N2CCCC(C(=O)N3CCC4(CC3)OCCO4)C2)cc1 (configuration not stated)	none
C1=C(c2c[nH]c3ccccc23)CCNC1	PKA kinase inh 20.8, ROCK2 inh 27.8
CN(C)C(=O)CSc1nnc([C@@H](N)Cc2ccccc2)o1	CatL block 103.2
CC(C)N1CC=C(c2c[nH]c3ccccc23)CC1	none
